Calls of active or inactive are those of the source.

Among the data in PubChem BioAssay are z-score and composite z-score values, retold here.

Assay [1] is described as follows: compound effects on differentiated 3T3-L1 adipocyte viability – cell-based, 3T3-L1 adipocytes, calcein-AM fluorescence, 48 h, basal, profiling panel (AID 1163). The settings on record: 3T3-L1 adipocytes viability, higher = more signal.
Assay [2] in a line: compound effects on hepatocellular carcinoma cell viability – HepG2, calcein-AM fluorescence, 48 h, basal, profiling panel (AID 1164). The settings on record: higher = more signal.
A short description of assay [3]: compound effects on multiple myeloma cell viability – MM1S, calcein-AM fluorescence, 48 h, basal, profiling panel (AID 1165).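 Further: viability of MM1S multiple myeloma cells under basal unstimulated conditions.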 Particulars: higher = more signal.
The nature of assay [4]: calcein-AM signal in unstimulated myeloma cells – cell-based, calcein-AM fluorescence, 48 h, PK04 Diversity Set, profiling panel (AID 1166).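 Further: cells grown under basal conditions without added stimulus.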 Particulars: RPMI8226 myeloma viability, higher = more signal.
A short description of assay [5]: JC-1 mitochondrial signal, unstimulated HepG2 cells – cell-based, JC-1 fluorescence, 24 h, 100 nL compound, profiling panel (AID 1167). Particulars: HepG2 mitochondrial potential, higher = more signal.
A short description of assay [6]: JC-1 mitochondrial signal, unstimulated adipocytes – cell-based, JC-1 fluorescence, 3T3-L1 adipocytes, 24 h, 100 nL compound, profiling panel (AID 1168). The settings on record: JC-1 mitochondrial fluorescence, higher = more signal, called active from +8 up or from −8 down.
Assay [7] is described as follows: JC-1 mitochondrial signal, unstimulated myeloma cells – cell-based, JC-1 fluorescence, RPMI8226, 24 h, 100 nL compound, profiling panel (AID 1169). The settings on record: JC-1 mitochondrial potential fluorescence, higher = more signal.
Assay [8] can be described thus: JC-1 mitochondrial signal, unstimulated MM1S myeloma – cell-based, JC-1 fluorescence, 24 h, 100 nL compound, profiling panel (AID 1170). The settings on record: MM1S mitochondrial potential, higher = more signal.
Assay [9] in a line: resazurin metabolic signal in A549 cells – cell-based, resazurin fluorescence, 24 h, PK04 Diversity Set, profiling panel (AID 1171). Particulars: A549 viability, higher = more signal, called active from +8 up or from −8 down.
Assay [10] can be described thus: resazurin metabolic signal in HepG2 cells – cell-based, resazurin fluorescence, 24 h, PK04 Diversity Set, profiling panel (AID 1172). The settings on record: HepG2 viability, higher = more signal. A general note: The colour change of resazurin is a common sign of viable cells or microbes.
Assay [11] can be described thus: budding yeast growth changes without added modifier – OD600, strain BY4716, 24 h, basal condition, primary screen (AID 1173). Particulars: S. cerevisiae BY4716 growth, OD600, 24 h; higher = more signal, called active from +8 up or from −8 down.
Assay [12] can be described thus: viability profiling in MM1S myeloma cells – cell-based, resazurin fluorescence, basal, 24 h, PK04 Diversity Set, profiling panel (AID 1174). The settings on record: higher = more signal, called active from +8 up or from −8 down.
Assay [13] deals with Dihydroorotate dehydrogenase (quinone), mitochondrial (Plasmodium falciparum (isolate 3D7)) (UniProt Q08210). The assay can be described thus: inhibition of P. falciparum DHODH – biochemical, C-terminal His tag, absorbance 600 nm, primary screen (AID 1175).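 Further: recombinant parasite enzyme with a five histidine tag at its C terminus.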 The settings on record: PfDHODH enzyme, DCIP absorbance 600 nm; higher = more signal, called active from +8 up or from −8 down.
Sequence of Dihydroorotate dehydrogenase (quinone), mitochondrial (Plasmodium falciparum (isolate 3D7)) (Q08210 whole entry, looked up): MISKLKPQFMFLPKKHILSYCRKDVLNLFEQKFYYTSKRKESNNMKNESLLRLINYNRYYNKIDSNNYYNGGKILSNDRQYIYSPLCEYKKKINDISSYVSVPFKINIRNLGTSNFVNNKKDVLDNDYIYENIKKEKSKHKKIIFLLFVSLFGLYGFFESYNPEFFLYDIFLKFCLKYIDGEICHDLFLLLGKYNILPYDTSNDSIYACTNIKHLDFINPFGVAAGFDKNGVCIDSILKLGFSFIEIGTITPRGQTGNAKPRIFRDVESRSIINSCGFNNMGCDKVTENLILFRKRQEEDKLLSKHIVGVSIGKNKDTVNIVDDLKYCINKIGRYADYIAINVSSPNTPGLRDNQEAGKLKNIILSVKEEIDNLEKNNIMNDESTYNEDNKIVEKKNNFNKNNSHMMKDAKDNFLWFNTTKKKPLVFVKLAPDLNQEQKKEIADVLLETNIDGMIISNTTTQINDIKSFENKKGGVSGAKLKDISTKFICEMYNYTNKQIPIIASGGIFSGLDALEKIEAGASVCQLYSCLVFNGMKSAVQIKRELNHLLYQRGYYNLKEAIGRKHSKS

Assay [14] can be described thus: growth modulation of vineyard yeast isolate – strain RM11-1a, OD600, basal, 24 h, primary screen (AID 1177).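 Further: cultures grown under basal conditions with no added stressor.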 Particulars: S. cerevisiae RM11-1a growth, OD600, 24 h; higher = more signal, called active from +8 up or from −8 down.
A short description of assay [15]: growth of efflux-deficient E. coli DRC39 – strain DRC39, OD650, 24 h, E. coli filamentation inducers, primary screen (AID 1178).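 Further: growth measured as culture turbidity by optical density at 650 nm.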 Particulars: E. coli DRC39 acrAB, higher = more signal, called active from +8 up or from −8 down.
Assay [16] can be described thus: growth of efflux-deficient E. coli DRC39 – strain DRC39, OD650, 48 h, E. coli filamentation inducers, primary screen (AID 1179).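 Further: screen aims at cell division blockers that make cells filament.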 The settings on record: E. coli DRC39 delta-acrAB growth, higher = more signal, called active from +8 up or from −8 down.
Assay [17] can be described thus: viability profiling in RPMI8226 myeloma cells – cell-based, resazurin fluorescence, basal, 24 h, PK04 Diversity Set, profiling panel (AID 1180).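 Further: RPMI8826 multiple myeloma cell line at 5000 cells per well.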 Particulars: higher = more signal.
Assay [18] deals with E3 ubiquitin-protein ligase XIAP (Homo sapiens) (UniProt P98170). In words: small molecules binding XIAP protein – biophysical, small-molecule microarray, fluorescence 635 nm, primary screen (AID 1181).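 Further: score merges 667 nm emission and signal to noise over triplicate slides.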 The settings on record: higher = more signal.
Sequence of E3 ubiquitin-protein ligase XIAP (Homo sapiens) (P98170 whole entry, looked up, the tested form may be a part): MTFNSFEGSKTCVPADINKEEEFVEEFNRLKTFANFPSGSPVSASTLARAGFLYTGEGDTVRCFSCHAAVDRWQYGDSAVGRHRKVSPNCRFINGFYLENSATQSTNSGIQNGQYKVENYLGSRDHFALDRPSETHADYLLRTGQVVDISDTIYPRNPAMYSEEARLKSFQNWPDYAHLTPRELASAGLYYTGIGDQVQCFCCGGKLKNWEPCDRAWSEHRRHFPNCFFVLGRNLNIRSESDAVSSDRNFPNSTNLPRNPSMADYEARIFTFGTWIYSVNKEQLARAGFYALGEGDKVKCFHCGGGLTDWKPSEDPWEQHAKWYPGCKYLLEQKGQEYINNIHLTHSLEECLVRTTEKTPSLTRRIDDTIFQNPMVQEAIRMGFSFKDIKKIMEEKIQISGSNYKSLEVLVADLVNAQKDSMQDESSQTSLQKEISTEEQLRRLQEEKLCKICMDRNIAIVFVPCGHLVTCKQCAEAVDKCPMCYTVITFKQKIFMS
Assay [19] has as its system XIP peptide (Xip251-270) binding. The assay can be described thus: XIP fragment 251-270 binding compounds – biochemical, small-molecule microarray, fluorescence 635/667 nm, 0.1 µg/mL protein, primary screen (AID 1182). Particulars: fluorescent protein binding, 635 nm, higher = more signal, called active from +8 up or from −8 down.
For another assay, the system named is XIP peptide (Xip251-270). The assay can be described thus: compounds binding XIP fragment 251-270 – biochemical, small-molecule microarray, fluorescence 635/667 nm, 0.5 µg/mL protein, primary screen (AID 1183). Particulars: fluorescence 635 nm, higher = more signal.

Consider `COc1ccc([Si](C)(C)[C@H]2[C@H](CCO)O[C@@]3(C(=O)N(Cc4ccc(N5C(=O)c6cccc7cccc5c67)cc4)c4ccccc43)[C@@H]2C)cc1`, for which the z-score in [1] was 2.06; in [2], -2.91; in assay [3], -1.23; in assay [4], -3.75; in [5], 0.00974; in assay [6], 1.68 (inactive). Also, the z-score was -1.07 in [7]; -1.6 in assay [8]; -2.51 (inactive) in assay [9]; -1.26 in [10]; -0.433 (inactive) in assay [11]; -2.4 (inactive) in assay [12]. The z-score in assay [14] is 2.48 (inactive); in assay [15], 2.3 (inactive); in [16], 1.4 (inactive); in assay [17] it was -4.55. Also, the composite z-score in assay [13] is -0.344 (inactive); in assay [18], 0.0223; in [19], 0.529 (inactive); with XIP peptide (Xip251-270), 0.623.

Turning to `Cc1ccc(S[C@]2(C(=O)NCCN3CCOCC3)CC(=O)N(Cc3cc(C(F)(F)F)cc(C(F)(F)F)c3)[C@@H]2c2ccc(CO)cc2)cc1`, the z-score in assay [1] is 0.947; in [2], -0.0671; in [3] it was 1.15; in assay [4], 0.603; in assay [5] it was 1.18; in assay [6], 0.784 (inactive). For the same molecule, the z-score in assay [7] is -0.0854; in [8], 0.685; in assay [9] it was 3.33 (inactive); in [10], 1.08; in [11] it was -1.76 (inactive); in [12], 0.828 (inactive). Moreover, the z-score is -2.54 (inactive) in [14], 1.01 (inactive) in assay [15], 1.45 (inactive) in assay [16] and 0.672 in assay [17]. Further, the composite z-score in assay [13] was -0.911 (inactive); in assay [18], 0.0808; in assay [19] it was -0.316 (inactive); with XIP peptide (Xip251-270), 0.0326.

As to `CC(C)C(=C=CC[C@H](O)c1ccc(OCCO)cc1)C[C@H](O)COCc1ccccc1`, the z-score in [1] was 0.475; in [2], -0.822; in assay [3], -3.38; in assay [4] it was -3.77; in [5], 0.296; in [6], 0.371 (inactive). The z-score is -0.625 in [7]; -1.36 in assay [8]; 0.515 (inactive) in assay [9]; 0.657 in assay [10]; -3.15 (inactive) in assay [11]; -1.83 (inactive) in assay [12]. The z-score was 1.04 (inactive) in assay [14], 1.35 (inactive) in assay [15], 0.883 (inactive) in assay [16] and -0.0676 in assay [17]. The composite z-score in assay [13] is -1.09 (inactive); in assay [18] it was -0.0233; in [19] it was 0.941 (inactive); with XIP peptide (Xip251-270), 0.0727.

As to `COCCOC(=O)N1C(=O)[C@@]2(c3cc(C#CC4(O)CCCCCC4)ccc31)[C@H](c1ccccc1OCCO)N1[C@H](c3ccccc3)[C@H](c3ccccc3)OC(=O)[C@H]1[C@@H]2C(=O)Nc1nc2ccccc2s1`, the z-score was 1.65 in assay [1]; -0.133 in assay [2]; -2.71 in assay [3]; -4.28 in assay [4]; -2.52 in assay [5]; 1.52 (inactive) in assay [6]. In addition, the z-score in assay [7] is -1.14; in assay [8] it was -0.807; in [9] it was 0.611 (inactive); in assay [10], 0.189; in assay [11], 1.15 (inactive); in [12] it was -0.326 (inactive). Besides, the z-score in assay [14] was 2.77 (inactive); in assay [15], -0.0438 (inactive); in assay [16], 0.61 (inactive); in [17], -0.346. Besides, the composite z-score in assay [13] was 0.764 (inactive); in assay [18], -0.0765; in [19], 1.65 (inactive); in the assay with XIP peptide (Xip251-270), 0.649.
